Reference: PubChem BioAssay (NCATS)
Values joined by “and” are separate entries in the source; they are usually repeats but may differ in a detail not shown here. Equal values may be shown once. Results filed as inconclusive are left out. Active and inactive are the calls of the source. Unless noted, calls come from the whole dose curve.

Key:
[1] = qHTS for Inhibitors of the Functional Ribonucleoprotein Complex (vRNP) of Lassa (LASV) Arenavirus: LASV Primary Screen - GLuc reporter signal (AID 1347082; calls by dose curve; tested in HEK293 reporter line; note: nearly all actives have a fitted effect of over 60% in size; note: potency is the fitted concentration of half-maximal effect; for activity change, negative = inhibition: % is set by controls: 0 for no effect and ±100 for the full control effect)
[2] = qHTS for Inhibitors of the Functional Ribonucleoprotein Complex (vRNP) of Lassa (LASV) Arenavirus: Viability assay - alamar blue signal for LASV Primary Screen (AID 1347083; calls by dose curve; tested in HEK293 reporter line; note: nearly all actives have a fitted effect of over 80% in size; note: potency is the fitted concentration of half-maximal effect)
[3] = qHTS for Inhibitors of the Functional Ribonucleoprotein Complex (vRNP) of Lymphocytic Choriomeningitis Arenaviruses (LCMV): Viability assay - alamar blue signal for LCMV Primary Screen (AID 1347085; calls by dose curve; tested in HEK293 reporter line; note: nearly all actives have a fitted effect of over 80% in size; note: potency is the fitted concentration of half-maximal effect)
[4] = target: Nucleoprotein (Lymphocytic choriomeningitis virus (strain Armstrong)) (UniProt P09992); assay: qHTS for Inhibitors of the Functional Ribonucleoprotein Complex (vRNP) of Lymphocytic Choriomeningitis Arenaviruses (LCMV): LCMV Primary Screen - GLuc reporter signal (AID 1347086); note: nearly all actives have a fitted effect of over 70% in size; note: potency is the fitted concentration of half-maximal effect; for activity change, negative = inhibition: % is set by controls: 0 for no effect and ±100 for the full control effect
Sequence of Nucleoprotein (Lymphocytic choriomeningitis virus (strain Armstrong)) (P09992 whole entry, looked up): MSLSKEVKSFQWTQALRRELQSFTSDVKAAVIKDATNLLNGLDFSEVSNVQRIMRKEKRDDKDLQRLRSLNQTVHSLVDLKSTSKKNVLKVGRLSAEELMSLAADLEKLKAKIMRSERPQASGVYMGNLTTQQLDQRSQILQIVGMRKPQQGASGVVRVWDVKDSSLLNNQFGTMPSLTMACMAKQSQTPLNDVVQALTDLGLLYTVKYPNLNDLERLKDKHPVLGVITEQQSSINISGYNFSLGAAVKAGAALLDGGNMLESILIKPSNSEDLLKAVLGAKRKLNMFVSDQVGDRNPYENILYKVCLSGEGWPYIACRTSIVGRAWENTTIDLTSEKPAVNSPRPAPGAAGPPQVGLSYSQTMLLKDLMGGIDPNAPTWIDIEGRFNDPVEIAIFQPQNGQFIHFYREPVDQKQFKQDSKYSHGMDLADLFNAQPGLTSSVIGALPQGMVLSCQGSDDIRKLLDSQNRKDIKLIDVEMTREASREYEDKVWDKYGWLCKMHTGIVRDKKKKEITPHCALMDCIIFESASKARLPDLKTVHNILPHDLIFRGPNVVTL

[5] = Primary qHTS for inhibitors of SARS-S pseudo-typed particle cell entry (AID 1479145); note: nearly all actives have a fitted effect of over 45% in size
[6] = Primary qHTS for Huh7 cytotoxicity: counterscreen for inhibitors of MERS-S pseudotyped particle cell entry (AID 1479147); conditions: outcome: dose series up to 57.1 µM unless noted
[7] = Primary qHTS for inhibitors of MERS-S pseudo-typed particle cell entry (AID 1479149); note: nearly all actives have a fitted effect of over 60% in size; note: potency is the fitted concentration of half-maximal effect; for activity change, negative = inhibition: % is set by controls: 0 for no effect and ±100 for the full control effect
[8] = Primary qHTS for Vero E6 cytotoxicity: counterscreen for inhibitors of SARS-S pseudo-typed particle cell entry (AID 1479150); conditions: outcome: dose series up to 57.1 µM unless noted
[9] = Cytotoxicity counterscreen for inhibitors of SARS-CoV-2 cell entry (AID 1645845); note: nearly all actives have a fitted effect of over 50% in size
In short: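 ATP-content luminescence (ATPLite 1step, 15 min RT) read after 48 h compound exposure of Expi293F cells stably expressing human ACE2; normalized to cells-only wells and media-only wells.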

[10] = VSVG counterscreen qHTS to identify inhibitors of SARS-CoV-2 cell entry (AID 1645847); note: potency is the fitted concentration of half-maximal effect; nearly all actives have a fitted effect of over 65% in size
In short: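 HEK293-ACE2 cells (Expi293F stably expressing human ACE2) were pretreated with compound for 1 h at 37 °C, then infected with MLV-based VSV-G pseudotyped particles for 48 h. Luciferase luminescence was normalized to VSV-G PP and bald PP wells.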

[11] = target: Alpha-galactosidase (Coffea arabica) (UniProt Q42656); assay: Counterscreen for Glucocerebrosidase Inhibitors: qHTS Assay for Coffee Bean alpha-Galactosidase at pH 4.5 (AID 957; active = well fitted curve in the direction sought with a large enough effect; an effect the other way counts as inactive or inconclusive;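 note: plate controls were enzyme alone for no effect and no enzyme for full effect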)
Sequence of Alpha-galactosidase (Coffea arabica) (Q42656 whole entry, looked up): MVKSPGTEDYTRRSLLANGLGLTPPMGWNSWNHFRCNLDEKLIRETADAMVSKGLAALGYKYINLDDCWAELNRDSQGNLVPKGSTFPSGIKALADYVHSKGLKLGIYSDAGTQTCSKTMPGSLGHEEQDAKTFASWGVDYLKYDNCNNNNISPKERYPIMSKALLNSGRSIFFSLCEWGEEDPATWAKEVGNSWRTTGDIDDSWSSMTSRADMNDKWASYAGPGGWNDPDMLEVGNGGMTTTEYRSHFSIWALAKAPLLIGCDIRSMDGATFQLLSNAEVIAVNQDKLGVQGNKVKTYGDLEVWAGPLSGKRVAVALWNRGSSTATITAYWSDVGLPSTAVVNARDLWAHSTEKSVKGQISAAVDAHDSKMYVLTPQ
In short: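 Enzyme is added first (2 nM final), then compounds titrated from 0.7 nM to 77 uM, then 80 uM 4-methylumbelliferyl alpha-D-galactopyranoside; after 20 min at room temperature a pH 10 NaOH/glycine stop precedes fluorescence reading at 365/440 nm.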

[12] = target: Alpha-galactosidase (Coffea arabica) (UniProt Q42656); assay: Counterscreen for Glucocerebrosidase Inhibitors: qHTS Assay for Coffee Bean alpha-Galactosidase at pH 5.9 (AID 998; active = well fitted curve in the direction sought with a large enough effect; an effect the other way counts as inactive or inconclusive;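 note: plate controls were uninhibited enzyme for no effect and no-enzyme basal signal for full effect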)
In short: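 Fluorogenic 4-MU substrate hydrolysis, 80 uM substrate and 2 nM coffee bean alpha-galactosidase, pH 5.9 citrate buffer, 20 min at room temperature, then NaOH/glycine stop. Titration 0.7 nM–77 uM, normalized to no-enzyme and enzyme controls, AC50 via Hill equation.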

[13] = Inducers of the Endoplasmic Reticulum Stress Response (ERSR) in human glioma: Validation (AID 504836; active = well fitted curve in the direction sought with a large enough effect; an effect the other way counts as inactive or inconclusive; note: 0% is about no effect)
In short: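 ERSR induction read as luciferase luminescence (Bright-Glo, 10 min at room temperature) in stably transfected human U87-MG glioma cells exposed to compounds for 16 h, using GRP78 as sensor.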

[14] = Primary qHTS to identify inhibitors of SARS-CoV-2 cell entry (AID 1645846); conditions: activity change, negative = inhibition: at 57.1 µM (top of the series) unless noted; note: nearly all actives have a fitted effect of over 45% in size
In short: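 Luminescence readout (Bright-Glo luciferase) 48 h after pseudoparticle addition. HEK293-ACE2 cells, 1500/well; compound pre-incubation 1 h; Normalized to spike PP and bald PP.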

[15] = qHTS profiling of the MIPE4 collection as inhibitors of Plasmodium falciparum (3D7) proliferation (AID 743344; call rule not given here;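 note: scaled between DMSO vehicle wells and 0.29 µM artemisinin as full inhibition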); conditions: P. falciparum 3D7 in erythrocytes, SYBR Green DNA fluorescence, 72 h; at 28.5 µM (top of the series) unless noted
In short: (§1)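 Parasite DNA was quantified by SYBR Green I fluorescence (ex 485, em 535 nm) after overnight lysis in saponin/Triton buffer at room temperature. Cultures at 0.3% parasitemia and 2.5% hematocrit were first exposed to compound for 72 h at 37 C; signals were normalised to artemisinin (0.29 uM) and vehicle wells.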

[16] = qHTS profiling of the MIPE4 collection as inhibitors of Plasmodium falciparum (DD2) proliferation (AID 743345; call rule not given here); conditions: P. falciparum Dd2 in erythrocytes, SYBR Green DNA, 72 h; at 28.5 µM (top of the series) unless noted
In short: as §1

[17] = qHTS profiling of the MIPE4 collection as inhibitors of Plasmodium falciparum (DD2) proliferation (Rep 2) (AID 743346; call rule not given here); conditions: P. falciparum Dd2 in erythrocytes, SYBR Green DNA, 72 h; at 28.5 µM (top of the series) unless noted
In short: as §1

[18] = Confirmatory qHTS to identify inhibitors of SARS-CoV-2 cell entry (AID 1645844); note: potency is the fitted concentration of half-maximal effect; nearly all actives have a fitted effect of over 45% in size
In short: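 Luminescence entry read-out after 48 h: spike-pseudotyped MLV particles (Wuhan-Hu-1, 19-aa C-terminal truncation) added to compound-pretreated (1 h) HEK293-ACE2 cells; Data were normalised to bald PP and spike PP wells.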

[19] = Validation screen for inhibitors of Lassa infection (AID 463096); note: % is set by controls: 0 for no effect and ±100 for the full control effect
[20] = target: Cytochrome P450 3A4 (Homo sapiens) (UniProt P08684); assay: qHTS Assay for Activators of Cytochrome P450 3A4 (AID 885; active = well fitted curve in the direction sought with a large enough effect; an effect the other way counts as inactive or inconclusive; note: nearly all actives have a fitted effect of over 65% in size)
Sequence of Cytochrome P450 3A4 (Homo sapiens) (P08684 whole entry, looked up): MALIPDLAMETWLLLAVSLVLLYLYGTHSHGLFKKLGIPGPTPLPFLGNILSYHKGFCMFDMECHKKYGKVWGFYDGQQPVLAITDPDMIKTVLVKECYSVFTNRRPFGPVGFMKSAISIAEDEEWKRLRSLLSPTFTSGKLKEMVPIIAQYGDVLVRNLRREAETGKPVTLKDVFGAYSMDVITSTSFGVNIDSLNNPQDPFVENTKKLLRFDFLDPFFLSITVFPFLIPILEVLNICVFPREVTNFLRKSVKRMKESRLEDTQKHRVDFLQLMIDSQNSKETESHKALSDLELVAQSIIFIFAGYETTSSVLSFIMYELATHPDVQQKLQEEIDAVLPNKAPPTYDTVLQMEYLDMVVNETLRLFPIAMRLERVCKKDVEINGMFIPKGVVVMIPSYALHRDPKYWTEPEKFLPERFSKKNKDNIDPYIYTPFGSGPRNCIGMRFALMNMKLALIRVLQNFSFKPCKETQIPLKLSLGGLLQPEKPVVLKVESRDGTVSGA
In short: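 Human CYP3A4 dealkylates Luciferin-PPXE to luciferin, which luciferase detection converts to light. Substrate was at its KM (25uM), buffer 200mM KPO4, reaction 60 min at RT.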

[21] = target: Nuclear receptor subfamily 1 group I member 3 (Homo sapiens) (UniProt Q14994); assay: Primary qHTS for antagonist of constitutive androstane receptor (CAR) against the NCATS DSHEA and TCM libraries (AID 1794836; active = well fitted curve in the direction sought with a large enough effect; an effect the other way counts as inactive or inconclusive;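 note: HepG2 cells stably expressing hCAR with CYP2B6 luciferase reporter stimulated by CITCO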)
Sequence of Nuclear receptor subfamily 1 group I member 3 (Homo sapiens) (Q14994 whole entry, looked up): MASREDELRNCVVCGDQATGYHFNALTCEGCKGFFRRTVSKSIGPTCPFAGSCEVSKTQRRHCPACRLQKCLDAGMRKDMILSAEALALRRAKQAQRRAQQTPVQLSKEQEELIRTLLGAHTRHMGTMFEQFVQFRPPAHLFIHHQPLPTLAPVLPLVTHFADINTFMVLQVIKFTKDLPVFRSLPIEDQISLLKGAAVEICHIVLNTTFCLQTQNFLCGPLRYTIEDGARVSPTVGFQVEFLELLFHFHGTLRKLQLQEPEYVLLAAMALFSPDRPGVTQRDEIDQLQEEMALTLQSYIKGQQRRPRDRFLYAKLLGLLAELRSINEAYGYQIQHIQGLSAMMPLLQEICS
In short: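 Antagonist mode: CAR reporter luminescence (ONE-Glo) in HepG2-CYP2B6-hCAR cells stimulated with 48 uM CITCO (final) over 24 h at 37 C, compounds titrated; viability read first by CellTiter-Fluor fluorescence.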

[22] = KB-8-5-11 P-gp reporter qHTS against the NCATS DSHEA and TCM libraries (AID 1919977; active = well fitted curve in the direction sought with a large enough effect; an effect the other way counts as inactive or inconclusive; note: 0% is about no effect)
In short: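 P-gp-overexpressing KB-8-5-11 cells (500/well) were plated in colchicine-free DMEM with 10% FBS, attached ~4 h, then exposed to substance titrations for ~72 h at 37C. Viability was read by CellTiter-Glo luminescence.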

CCOC(=O)[C@@H](N)Cc1ccc(-c2cc(O[C@H](c3ccc(Cl)cc3-n3ccc(C)n3)C(F)(F)F)nc(N)n2)cc1
inactive: Potency [1] | Potency [2] | Potency [3] | Potency [4] | Potency [5] | outcome [6] | Potency [7] | outcome [8] | Potency [9]
active: Potency [10] 19200 nM

NCCCC(=O)O
inactive: outcome [11] | outcome [12] | outcome [13] | Potency [1] | Potency [2] | Potency [3] | Potency [4] | Potency [5]

CO/N=C(\C(=O)N[C@@H]1C(=O)N2C(C(=O)O)=C(COC(C)=O)CS[C@H]12)c1csc(N)n1
inactive: outcome [13] | Potency [1] | Potency [2] | Potency [3] | Potency [4] | Potency [5] | outcome [6] | Potency [7] | outcome [8]

CO[C@H]1[C@@H](O)[C@H](N)[C@@H](O[C@H]2O[C@H]([C@H](C)N)CC[C@H]2N)[C@H](O)[C@@H]1N(C)C(=O)CN
inactive: Potency [1] | Potency [2] | Potency [3] | Potency [4] | outcome [6] | Potency [7] | outcome [8] | Potency [9]
-5.5%: activity change, negative = inhibition [14]

Cc1cn([C@@H]2C[C@@H](O)[C@H](CO)O2)c(=O)[nH]c1=O
93.3%: parasite growth, % of DMSO control [15]
-18% and -32.2%: activity change, negative = inhibition [14]
inactive: Potency [1] | Potency [2] | Potency [3] | Potency [4] | Potency [5] | outcome [6] | Potency [7] | outcome [8] | Potency [9]
94.9%: parasite growth, % of control (lower = inhibition) [17]
92.6%: parasite growth remaining, % of DMSO control (lower = more inhibition) [16]

COc1c(OCCCN2CCOCC2)ccc2c3n(c(=NC(=O)c4cnc(N)nc4)nc12)CCN3
active: Potency [1] 1500 nM | Potency [2] 298 nM | Potency [3] 1060 nM | Potency [4] 2980 nM | Potency [7] 3550 nM | Potency [18] 312 nM | Potency [10] 2780 nM
inactive: activity change, negative = cytotoxicity [6] 3.49% [at 11.4 µM] | activity change, negative = cytotoxicity [8] -14.8% [at 11.4 µM]

CCCNS(=O)(=O)Nc1ncnc(OCCOc2ncc(Br)cn2)c1-c1ccc(Br)cc1
inactive: Potency [1] | Potency [2] | Potency [3] | Potency [4] | outcome [6] | Potency [7] | outcome [8] | Potency [9]

CCCC1O[C@@H]2C[C@H]3[C@@H]4CCC5=CC(=O)C=C[C@]5(C)[C@H]4[C@@H](O)C[C@]3(C)[C@]2(C(=O)CO)O1 (stereo partly specified)
inactive: outcome [12] | outcome [13] | Potency [1] | Potency [2] | Potency [3] | Potency [4] | Potency [5] | outcome [6] | Potency [7] | outcome [8] | Potency [9]
-23.4%: activity change, negative = inhibition [14]

N[C@H](CO)C(=O)O
inactive: Potency [19] | outcome [13] | Potency [1] | Potency [2] | Potency [3] | Potency [4] | Potency [5] | outcome [6] | Potency [7] | outcome [8] | Potency [9] | Potency [14]

CC1=C(/C=C/C(C)=C/C=C/C(C)=C\C(=O)O)C(C)(C)CCC1
-7.39%: activity change, negative = inhibition [14]
inactive: Potency [19] | outcome [13] | Potency [1] | Potency [2] | Potency [3] | Potency [4] | Potency [5] | outcome [6] | Potency [7] | outcome [8] | Potency [9] | Potency [14]

NC(=O)c1cc[n+](CC2=C(C(=O)O)N3C(=O)[C@@H](NC(=O)[C@@H](c4ccccc4)S(=O)(=O)[O-])[C@H]3SC2)cc1
2.35%: activity change, negative = inhibition [14]
inactive: Potency [19] | outcome [13] | Potency [1] | Potency [2] | Potency [3] | Potency [4] | Potency [5] | outcome [6] | Potency [7] | outcome [8] | Potency [9]

CCN(C(=O)c1c(O)c2c(Cl)cccc2n(C)c1=O)c1ccccc1
inactive: Potency [1] | Potency [2] | Potency [3] | Potency [4] | Potency [5] | outcome [6] | Potency [7] | outcome [8] | Potency [9]
-55.1% and -33%: activity change, negative = inhibition [14]

Nc1cc(Cl)c(NC2=NCCN2)c(Cl)c1
inactive: outcome [11] | outcome [12] | Potency [19] | outcome [13] | Potency [1] | Potency [2] | Potency [3] | Potency [4] | Potency [5] | outcome [6] | Potency [7] | outcome [8] | Potency [9]
-17%: activity change, negative = inhibition [14]

CCC(=O)NCC[C@@H]1CCc2ccc3c(c21)CCO3
-26.7%: activity change, negative = inhibition [14]
inactive: Potency [1] | Potency [2] | Potency [3] | Potency [4] | outcome [6] | Potency [7] | outcome [8] | Potency [9]

CCCCCCCCCCCCCCCC(=O)O[C@@H]1CC(C)=C(/C=C/C(C)=C/C=C/C(C)=C/C=C/C=C(C)/C=C/C=C(C)/C=C/C2=C(C)C[C@@H](OC(=O)CCCCCCCCCCCCCCC)CC2(C)C)C(C)(C)C1
inactive: Potency [1] | Potency [2] | Potency [3] | Potency [4] | outcome [6] | Potency [7] | outcome [8] | Potency [9]

C[N+](C)(C)CCO
inactive: Potency [20] | outcome [11] | Potency [19] | outcome [13] | Potency [1] | Potency [2] | Potency [3] | Potency [4] | Potency [5] | outcome [6] inactive [at 114 µM] | Potency [7] | outcome [8] inactive [at 114 µM] | Potency [9] | Potency [21] | outcome [22]
-23.8% [at 114 µM]: activity change, negative = inhibition [14]

N[C@@H](CC(=O)O)C(=O)O
inactive: outcome [11] | outcome [12] | Potency [19] | outcome [13] | Potency [1] | Potency [2] | Potency [3] | Potency [4] | activity change, negative = inhibition [5] -20.9% [at 5.34 µM] | outcome [6] inactive [at 5.34 µM] | outcome [7] inactive [at 5.34 µM] | activity change, negative = cytotoxicity [8] 2.41% [at 5.34 µM] | outcome [9] inactive [at 5.25 µM] | outcome [14] inactive [at 5.25 µM]
